In ChEMBL document CHEMBL4513216, “Probing the Open Global Health Chemical Diversity Library for Multistage-Active Starting Points for Next-Generation Antimalarials” (ACS Infect Dis, 2020):
In all, about 69,000 compounds went through this assay and about 8,600 (12%) showed an effect of 50% or more. Many of the other results were omitted from the sample, so strong results are more common in it than they were.

Test system: Plasmodium berghei
Test: Screen against P. berghei liver stage (PbLuc), transformed with Luciferase, at 10uM
Type: functional, HepG2
Settings: tested at 10 uM

Row | Compound | INHIBITION [%]
1 | COc1ncc(NS(=O)(=O)c2cccc(C)c2)c(OC)n1 | 34.6
2 | O=C(NC[C@]12COC[C@H]1CN(CC1CCOCC1)C2)c1ccccc1 | 30.3
3 | CCCN(CC)C(=O)c1cc2c(c3ccccc3n2C)n1C(=O)N(C)C | 11.9
4 | CCC(Nc1nc(C(F)(F)F)nc2ccccc12)C(=O)O (stereo unspecified) | -21.3
5 | CCn1cnnc1C1CCN(C(=O)c2cnc3ccccc3n2)CC1 | 21.3
6 | Cc1nn(C)c(C)c1CCC(=O)NCC1(C(N)=O)CCOCC1 | 26.4
7 | CNC(=O)C1CCN(c2ncc3c(n2)CCN3c2ccccc2)C1 (stereo unspecified) | -105
8 | Cc1ncsc1-c1nnc(C2CCN(Cc3ccccc3F)CC2)o1 | 59
9 | Cc1cnc2c(S(=O)(=O)NC3CCS(=O)(=O)C3)cccc2c1 (stereo unspecified) | 10
10 | Cc1[nH]c2c(C)ccc(C)c2c1CC(=O)NC1CCCNC1=O (stereo unspecified) | 35.7
11 | Cc1nc2cc(C(=O)N(CCC#N)CC3CCCO3)ccc2[nH]1 (stereo unspecified) | -0.371
12 | CCOc1cncc(N2CCN(c3ccccc3O)CC2)n1 | 39.7
13 | Cc1cnc2c(S(=O)(=O)N(C)C3CCS(=O)(=O)C3)cccc2c1 (stereo unspecified) | 22.3
14 | COc1cccc2cc(CNC(=O)N3CCCC(O)C3)oc12 (stereo unspecified) | 42.7
15 | O=C(C1CCC1)N1CC[C@H](O)[C@@H]1Cc1cccnc1 | 32.1
16 | CC(=O)Nc1ccc(Cl)c(C(=O)N(C)C(C)c2ccncn2)c1 (stereo unspecified) | 32.2
17 | Cc1cnn(CCNCC(O)c2ccc(C(F)(F)F)cc2)c1 (stereo unspecified) | 23.3
18 | CNC(=O)[C@H]1C[C@@H]2CCN(Cc3nccs3)C[C@H]2O1 | 26.4
19 | O=C(c1c[nH]c(=O)cn1)N1C[C@H]2CC[C@@H](C1)N(Cc1ccccc1)C2 | 17.2
20 | Cc1nc(CSCCC(=O)NCC(=O)NC(C)C)cs1 | 29.4
21 | Cc1cn2c(=O)c(-c3ccnc(N(C)C4CCCCC4)n3)cnc2s1 | 90.1
22 | NS(=O)(=O)N1CCc2ccc(NC(=O)CC(F)(F)F)cc21 | 63.3
23 | Cc1nc(CN2C[C@@H]3CN(C(=O)C4(C#N)CC4)C[C@@H]3C2=O)cs1 | -20.2

Row | Compound | INHIBITION [%]
24 | CC1(C(=O)N2CCOCC2)CN(CC2CCOCC2)CCO1 (stereo unspecified) | 7.25
25 | Cc1ccc2nc(-c3nc4c([nH]3)CC(C)(C)CNC4=O)cn2c1 | 16.9
26 | Cc1cc(C)c2cc(CNCC3CCCO3)c3nn(C)c(=O)n3c2c1 (stereo unspecified) | 55.2
27 | CNC(=O)c1cc2c(s1)CCN(C(=O)CCC1CCCN(C)C1)C2 (stereo unspecified) | 42.6
28 | CN(C1CCN(c2ccccn2)CC1)S(=O)(=O)c1ccc(F)cc1 | 8.13
29 | CCn1cc(NC(=O)c2cccc(OCC(F)(F)F)n2)cn1 | 51.5
30 | O=C(NCC(Cc1cccc(F)c1)N1CCCC1=O)c1ccc[nH]c1=O (stereo unspecified) | 3.88
31 | Cc1cc(C(F)(F)F)nn1CC(C)C(=O)NC(C)C (stereo unspecified) | 42.4
32 | CCn1cc(CN2C[C@@H]3CCCN3C[C@@H]2CCSC)cn1 | 24.4
33 | O=S(=O)(Nc1c(F)cccc1N1CCCC1)c1cncc(F)c1 | 27.6
34 | Cc1ccc(OCC(C)NS(C)(=O)=O)cc1 (stereo unspecified) | -1.7
35 | CN(CCc1ccncc1)C1CCCN(Cc2noc(C3CC3)n2)C1 (stereo unspecified) | 14.8
36 | CCNC(=O)C1CCCN(c2ccc3ccc(F)cc3n2)C1 (stereo unspecified) | 20.8
37 | COc1ccccc1Cc1cc(O)nc(NC(C)CN(C)C)n1 (stereo unspecified) | 9.63
38 | Clc1ccc2nc(N3CCC(NCCCC4CCOC4)CC3)sc2c1 (stereo unspecified) | 88.1
39 | O=C1OCCC1N1CCN(c2cnccn2)CC1 (stereo unspecified) | 3.69
40 | COc1ccc(CC(=O)NCC(O)c2sccc2C)cc1OC (stereo unspecified) | 53.8
41 | Cc1cc(NCc2ccco2)nc2[nH]nc(N)c12 | 61
42 | COCCN1C[C@@H]2CC[C@H]1CN(Cc1cc(=O)c3cc(C)ccc3[nH]1)C2 | -23.5
43 | CCCNC(=O)c1cc2c(s1)CCN2C(=O)CN(C)C | -25.2
44 | CSc1ncc(CN2C[C@@H]3CC[C@H]2CN(C2CCOCC2)C3)cn1 | 9.91
45 | CCCc1noc(CNc2cc(C[S+](C)[O-])ccc2Cl)n1 (stereo unspecified) | 30.9
46 | CCCn1cc(NC(=O)c2ccc(NC(=O)NC3CC3)cc2)ccc1=O | -13.4

Row | Compound | INHIBITION [%]
47 | CS(=O)(=O)N1C[C@H]2CCC[C@@]2(COc2ccccn2)C1 | 33
48 | CC(C)c1cccc(S(=O)(=O)NCCCN2CCC(O)CC2)c1 | 62.3
49 | Cc1nn(C)c(C)c1C1CCCN1C(=O)c1nccnc1N (stereo unspecified) | 12.7
50 | CCN1CCCC1CN(Cc1ccoc1)CC1CCN(CCOC)CC1 (stereo unspecified) | 53.7
51 | CS(=O)(=O)NCCN1CCCC1c1noc(C2CC2)n1 (stereo unspecified) | 0.914
52 | CCOc1ncnc2c1CCN(Cc1cccs1)CC2 | 36.2
53 | CC(O)CNc1ccc(C#N)cc1C(F)(F)F (stereo unspecified) | 50.8
54 | CNC(=O)c1cccc(C2CNCCN2C(=O)c2ccn(C)n2)c1 (stereo unspecified) | 33.7
55 | COc1ccccc1-n1nc(-c2ccco2)n(CC(N)=O)c1=O | 30.9
56 | O=C(Cn1cccn1)NCC(c1cccs1)N1CCCC1 (stereo unspecified) | 28
57 | Fc1cccc(-c2noc3c2CN(Cc2cncn2C2CC2)CC3)c1 | 33.3
58 | CC1CN(CC(=O)NC2CCCC2)CCN1c1ccc2nncn2n1 (stereo unspecified) | 50.4
59 | Cc1ccc2[nH]c(=O)c(CNCCCN3CCOCC3)cc2c1 | -37
60 | CC(C)C(=O)NC1CC2(CCN(CC(=O)N(C)C)CC2)c2ccccc21 (stereo unspecified) | 60.2
61 | CC(=O)N1CCCC1c1cccc(NCc2ccccc2F)n1 (stereo unspecified) | 64.1
62 | Cc1cc(CNC(=O)CN2CCCC(Cn3cncn3)C2)ccc1F (stereo unspecified) | 25.6
63 | Cc1ccc(Cl)c(CN2CCN(C)C(C(=O)O)C2)c1F (stereo unspecified) | -4.52
64 | CN(C)C[C@H]1OC[C@@H]2CCN(S(=O)(=O)c3cccs3)C[C@@H]21 | 38.7
65 | Cc1ccc(S(=O)(=O)N2CCN(C)c3ccncc32)cc1F | 41
66 | Cc1ccc(CN2CCCC3(CCN(S(C)(=O)=O)C3)C2)o1 (stereo unspecified) | 22.7
67 | c1cc(COC[C@@H]2CCC[C@@]23CNCCO3)ccn1 | 68.2
68 | Cc1nc(C)n(CC2CCCN(Cc3nnc(C4CC4)o3)C2)n1 (stereo unspecified) | 2.05
69 | COc1ccc(OC)c(CN2CCC(c3cc(O)nc(C)n3)C2)c1 (stereo unspecified) | 41.2

Row | Compound | INHIBITION [%]
70 | Cc1cccc(-c2nnn3c2COC(CNC(=O)N2CCCC2)C3)c1 (stereo unspecified) | 62.9
71 | O=C(c1cscn1)N1CCC2(CN(Cc3ccsc3)C2)C1 | 45.2
72 | COCC(=O)N(Cc1cccc(C)c1)Cc1ccccc1OC | 51.7
73 | CCc1nc(C2CCCN2Cc2nc3ccccc3o2)no1 (stereo unspecified) | 20.2
74 | CCOC(=O)CN1CCC2(CC1)CC(=O)c1ccc3ccccc3c1O2 | 31.2
75 | CC(=O)N1Cc2ccccc2C[C@H]1C(=O)N(C)CCc1ccccn1 | 58.1
76 | CC(C)c1nc(C2CCCN2CCN2CCCCC2)no1 (stereo unspecified) | -0.55
77 | CCOc1cc(=O)n2c(c1C(=O)OCc1ccc(F)cc1)CCCC2 | -3.77
78 | CCc1nnc(SC2CCCN(c3cnn(C)c3)C2=O)n1C (stereo unspecified) | -30.1
79 | Cc1cc(-c2cnc(NCc3ccc4c(c3)OCO4)nc2C(C)C)on1 | 90.5
80 | COc1ccc(C2=NOC(C(=O)N3CCCc4ccccc43)C2)cc1 (stereo unspecified) | -20.6
81 | CC(C)(C)c1ccc(C(=O)NCCCNC(=O)c2cnccn2)cc1 | -23.45
82 | CC(NC(=O)NCc1ccccc1F)(C(=O)O)c1ccco1 (stereo unspecified) | 25.1
83 | CSc1ccc(-c2cc(CN)nc3ccnn23)cc1 | 13
84 | O=C(Nc1cnccn1)[C@H]1CO[C@H]2CCN(c3ncc(F)cn3)C[C@H]2C1 | 27.3
85 | CN(C)c1ncccc1CNC(=O)N1CCCC1CN1CCCC1 (stereo unspecified) | 57.8
86 | COc1cc(C2(C(=O)N3CCCC(n4cncn4)C3)CC2)ccc1C (stereo unspecified) | -7.81
87 | Cc1cccc(CN2CCC3(CC2)CC(c2cccnc2)C(=O)N3C)n1 (stereo unspecified) | 20.6
88 | CCOc1ccc(S(=O)(=O)Nc2cnc(OC)nc2OC)cc1 | 81.1
89 | Cc1cc(C)c(S(N)(=O)=O)cc1C(=O)NCCN1CCCCC1 | 42.1
90 | Cc1ncc2c(n1)CN(Cc1nc(Cc3ccccc3)no1)CC2 | 41.2
91 | COc1ccc(NC(=O)N(CCO)Cc2ccsc2)c(OC)c1 | 5.85
92 | O=c1cnc2ccccc2n1CCCn1cccn1 | 44.5

Row | Compound | INHIBITION [%]
93 | O=C(c1ccccc1)N1CCCn2c(CN3CCCCC3)nnc2C1 | 50.9
94 | CCN(C)S(=O)(=O)N1C[C@H]2CC[C@@H](C1)N(Cc1cscn1)C2=O | -23.7
95 | Cc1ccc2c(c1)C(=O)CC1(CCN(Cc3ccccc3)CC1)O2 | -13.2
96 | Cc1cc(C)c(C(=O)NC(c2nnc3n2CCNCC3)C(C)C)c(C)c1 (stereo unspecified) | 37.7
97 | Cc1ccc2c(n1)N(CCN(C)C)CCN(C(=O)c1ccoc1)C2 | 48.6
98 | Cc1nc(COCC2CN(C(N)=O)Cc3nccn3C2)cs1 (stereo unspecified) | 40.5
99 | NS(=O)(=O)CC1CCCN1CCOc1ccccc1F (stereo unspecified) | 37.9
100 | CC(C)C(=O)N1CCCC(Cc2ncccn2)C1 (stereo unspecified) | 32.7
101 | CN(Cc1cccc(O)c1)Cc1cnn(C)c1 | 10
102 | Cn1cc(CN2CCOC[C@H]2c2nc(C(C)(C)C)co2)c2ccccc21 | 10
103 | Cc1noc(C)c1CC(=O)N1CC[C@@](C)(O)[C@H](Oc2ccccc2)C1 | 41.55
104 | CO[C@@H]1CN(c2ccccc2)S(=O)(=O)[C@@]12CCN(C(=O)N(C)C)C2 | 51.7
105 | CCc1nc(C2CCCN2C(=O)c2cnc3n[nH]c(C)c3c2)no1 (stereo unspecified) | 27
106 | C[C@H]1CN(C(=O)c2ccc[nH]2)C[C@@]12CCN(c1ccsc1)C2=O | 18.3
107 | O=C(c1cccs1)N1CCC2(CC1)CN(c1ccsc1)C(=O)CO2 | 22.9
108 | Cc1nncn1CCN1C(=O)CC2(CCCC2)CC1=O | -23.3
109 | CC(Nc1ncnc2c1NC(=O)CN2)c1ccccn1 (stereo unspecified) | 14.3
110 | NC(=O)c1cn[nH]c1C1CCCN1C(=O)c1ccccc1 (stereo unspecified) | 6.26
111 | CN(C)CCN1CCCC12CCN(C(=O)c1cccnc1)CC2 | 11.6
